Screens deposited in PubChem BioAssay by NMMLSC.
Shown are actives, neighbours in structure and some others; about 1.2% of the full set was active somewhere.
GSH bead fluor: compound fluoresces at 488/530 nm on GSH beads | 190,000 tested, 0.25% active | AID 1776 | GSH beads flow cytometry, compound fluorescence 488/530 nm; hits give high values | fluorescence (KMESF) at 10 µM; in the data active = fluorescence above about 89;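 also: glutathione beads carrying GST-tagged Bcl family fusion proteins plus one bare bead set; values are compound well signal with DMSO vehicle wells as background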
RGS8-Gao: modulates binding of RGS8 to human Galphao; P09471; multiplexed bead flow cytometry; actives lie on both sides; response (percent of control binding), % at 10 µM; 220,000 tested, 0.34% active; AID 1423; in the data active = response below about 60% or above about 140%; inactive = in between;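 also: Galphao activated as the GDP aluminium fluoride complex binding bead-coupled RGS8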
Target sequence (P09471 whole entry, looked up): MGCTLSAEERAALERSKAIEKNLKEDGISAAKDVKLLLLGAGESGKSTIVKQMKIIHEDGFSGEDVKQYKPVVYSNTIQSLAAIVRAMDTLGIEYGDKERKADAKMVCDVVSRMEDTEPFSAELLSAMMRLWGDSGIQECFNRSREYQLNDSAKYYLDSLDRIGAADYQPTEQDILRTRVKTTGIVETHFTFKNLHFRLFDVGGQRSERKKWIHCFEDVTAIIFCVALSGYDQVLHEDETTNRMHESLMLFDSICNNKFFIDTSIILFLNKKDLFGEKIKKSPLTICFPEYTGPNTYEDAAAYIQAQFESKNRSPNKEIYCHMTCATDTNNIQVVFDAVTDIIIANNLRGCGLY
RGS16-Gao: regulators of human RGS16-Galphao interaction. bead-based flow cytometry RGS16-Galphao binding, fluorescence; actives lie on both sides. binding response (% of control), % at 10 µM. 220,000 tested, 0.38% active. AID 1441; call rule not given here;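 also: Galphao activated by GDP with aluminum fluoride before binding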
RGS4-Gao reg: modulates binding of RGS4 to human Galphao | P09471 | Multiplexed bead flow cytometry; actives lie on both sides | binding response (% of control), % at 10 µM | 220,000 tested, 0.33% active; in the data active = binding response below about 49% or above about 150%; inactive = in between;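 also: fluorescent Galphao activated with aluminum fluoride binding bead-coupled RGS4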
Avidin bead fluor: avidin bead compound fluorescence profile. Avidin beads, compound fluorescence 488/530 nm, flow cytometry; hits give high values. fluorescence (KMESF) at 10 µM. 220,000 tested, 0.38% active; in the data active = fluorescence above about 47
RGS7-Gao: modulates binding of RGS7 to human Galphao; P09471; binding response (% of control), % at 10 µM; 220,000 tested, 0.35% active; AID 1439; Multiplexed bead flow cytometry; actives lie on both sides; in the data active = binding response below about 49% or above about 150%; inconclusive = no clear call, values can overlap the other calls; inactive = in between;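 also: fluorescent Galphao held in activated GDP-AlF4 state binding bead-coupled RGS7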
Active calls of the source: *; ? = inconclusive; . = not tested or not shown; [ ] = another dose, or the depositor's remark.

SMILES	GSH bead fluor	RGS8-Gao	RGS16-Gao	RGS4-Gao reg	Avidin bead fluor	RGS7-Gao
Cc1ccc(C)c2[nH]c(=O)c(C(c3nnnn3Cc3ccccc3)N3CCc4ccccc4C3)cc12 (stereo unspecified)	266*	102	102	102	8	102
COc1ccc(CNCCSc2nnnn2C)c(OC)c1OC	13	105	107	104	13	107
CC1CCN(C(=O)Cn2cnc3c(cnn3C(C)(C)C)c2=O)CC1	10	102	106	104	9	?
CCc1ccc(NC(=O)Cn2nnc(-c3ccc(C)cc3-n3cnnn3)n2)cc1	.	98	96	98	8	?
COc1ccc(NC(=O)COC(=O)[C@@H](NC(=O)c2c(F)cccc2F)C(C)C)cc1	13	142*[activator]	142	150*[activator]	12	164*[activator]
CCn1c(SCC(=O)C(C)(C)C)nnc1-c1cnccn1	95*	99	74	92	4	86
Cc1cc(NC(=O)CSc2nc(C(C)C)nc3sc(C)c(C)c23)no1	31	100	102	98	12	101
O=C(CCc1nnc(Cc2ccc3c(c2)OCO3)o1)N(CC1CCC1)CC1CCCO1 (stereo unspecified)	.	104	103	108	6	?
O=C1CCCCCN1Cc1nnc(SCc2nc3ccccc3s2)n1-c1ccccn1	257*	101	108	103	8	106
CC12CCCCC1N(O)C(=O)C(=O)N2O (stereo unspecified)	11	82	54	91	7	90
Cc1cccc(OCc2nnc(SCC(=O)NCCc3ccccc3)o2)c1	243*	100	102	99	10	104
Cc1ccc(NS(=O)(=O)c2ccc3c(c2)NC(=O)CC(=O)N3)cc1C	26	98	107	99	58*	111
Cc1ccc(C(C(=O)NC2CCCCC2)N(CC2CCCO2)C(=O)CNC(=O)c2ccco2)cc1 (stereo unspecified)	13	100	116	84	10	94
CCC(=O)c1ccc(OCC(=O)N2CCCC2)c(OC)c1	11	89	60	89	4	102
O=C(/C=C/c1cccnc1)c1ccc(NC(=O)c2cccc(Br)c2)cc1	21	99	101	101	5	100
CC(=O)Nc1ccc2c(c1)OCCOCCOc1cc(NC(C)=O)ccc1OCCO2	.	101	102	102	9	?
O=C(Nc1ccc(F)cc1)C1=CC(=O)N2CCN=C2S1	12	62	56	97	4	119
O=C(C1CCN(S(=O)(=O)c2cccnc2)CC1)N1CCN(C2CCCC2)CC1	29	102	111	106	71*	120
CCOC(=O)c1c(NC(=S)NC(C)=O)sc(C)c1C	17	89	57	102	8	105
O=C(Cn1cncn1)N/N=C/c1cccc2ccccc12	21	79	45	92	3	99
O=C(COc1ncnc2ccccc12)N1CCN(S(=O)(=O)c2ccccc2)CC1	21	99	89	98	12	99
N#Cc1nc(COc2ccc(-c3ccccc3)cc2)oc1NCCCN1CCOCC1	12	96	105	110	233*	96
COc1ccc(NC(=O)CCNS(=O)(=O)c2ccc3c(c2)c(=O)n(C)c(=O)n3C)cc1	24	100	106	106	69*	138
CCOc1ccc2nc(Nc3nc(CSc4nnnn4-c4ccccc4)cc(=O)[nH]3)nc(C)c2c1	23	104	106	103	6	104
Nc1ccc2oc(-c3ccccc3Cl)nc2c1	12	100	98	102	14	96
SMILES	GSH bead fluor	RGS8-Gao	RGS16-Gao	RGS4-Gao reg	Avidin bead fluor	RGS7-Gao
CCOc1ccc2[nH]c(=O)c(C(c3nnnn3C3CCCCC3)N3CCN(CC)CC3)cc2c1 (stereo unspecified)	54	114	172	146	76*	132
Cn1c(=O)c2c(nc(Br)n2C/C=N/NC(N)=S)n(C)c1=O	.	99	94	95	3	?
Cc1cccc(Nc2nc(-c3c(C)nc4ccccn34)cs2)c1	9	101	95	99	24	98
NNC(=S)Nc1cccc(-c2n[nH]c(=S)o2)c1	.	103	103	104	6	?
O=C(CCCn1nnc2ccccc2c1=O)N[C@H](C(=O)O)c1ccccc1	.	98	97	117	49*	?
O=C(CSc1nnc(COc2cccc3cccnc23)o1)N1CCN(C(=O)c2ccco2)CC1	136*	108	108	117	6	112
Cc1nn(CC(=O)O)c(=O)c2ccccc12	263*	104	107	108	7	108
COc1cccc(C(=O)N2CCN(C(=O)Cc3ccccc3)CC2)c1	22	104	104	95	54*	107
CCOC(=O)c1cnn(-c2ncnc3sc4c(c23)CCC4)c1N	23	102	125	121	52*	116
CC(=O)Nc1ccc(C2(O)COc3ccccc3O2)cc1 (stereo unspecified)	262*	100	107	103	9	102
CC(=O)Nc1nonc1NC(=O)c1ccc(C(C)(C)C)cc1	28	97	98	98	36	98
COc1ccc([N+](=O)[O-])cc1N/C(=N/S(=O)(=O)c1ccccc1)c1ccccc1	15	100	100	99	9	99
Cc1nnc(SCc2nnc(-c3ccccc3)o2)n(N)c1=O	264*	101	104	105	8	103
CC1(C)CC(=O)C(=C2SCCCS2)C(=O)C1	156*	100	97	98	14	95
O=c1oc2ccccc2c(O)c1/C=N/c1ccccn1	263*	103	89	104	6	104
O=C(Cn1c2ccccc2c(=O)c2ccccc21)N/N=C/c1ccc(N2CCCC2)c([N+](=O)[O-])c1	9	98	97	91	12	90
CC(C)CCNC(=O)CN(C(=O)Cn1nnc(-c2ccccc2F)n1)c1cccc2c1CCCC2	23	12*	0.7*	20*	-1	12*
COC(=O)c1sc(NC(=O)C2CCCO2)c(C(=O)OC)c1C (stereo unspecified)	32	97	83	99	7	99
CS(=O)(=O)N1CCN(c2cnn(-c3ccccc3)c(=O)c2Cl)CC1	62	99	109	106	90*	142
COC(=O)Nc1cc([N+](=O)[O-])ccc1OC	11	103	101	101	19	112
CC(=O)Nc1nnc(Cc2ccccc2)s1	264*	110	108	108	7	107
O=S(=O)(Cc1ccc(Cl)cc1)N1CCN(Cc2ccc3c(c2)OCO3)CC1	.	100	94	96	10	?
CCCCOC(=O)C1[C@H]2C(=O)N(c3ccccc3CC)C[C@]23C=C[C@H]1O3 (stereo partly specified)	28	96	95	97	16	105
N/N=c1\sc2ccccc2n1-c1ccccc1	14	106	104	106	47*	104
